Reference: PubChem BioAssay AID1347431 (National Center for Advancing Translational Sciences (NCATS), 2020)
In all, about 1,200 compounds went through this assay and fewer than 10 were called active. The list is a sample of the results. A number with no mark means an inactive call. Calls come from the whole dose curve; as a rule, active = well fitted curve in the direction sought with a large enough effect; inconclusive = small, poorly fitted or top-dose-only effect, or another doubt; inactive = no such curve, though single readings can be large or run the other way.

Assay: Confirmatory qHTS assay for inhibitors of Activation Induced Cytidine Deaminase (AID): UDG signals; note: 0% is about no effect
Details: UDG coupled enzyme activity counter-screen; series mostly up to 115 µM; activity change, negative = inhibition: at the top concentration
Excerpt: Assay Provider (PI) Patricia Gearhart Ph.D.
National Institute on Aging
National Institute of Health (NIH), Bethesda, MD
Assay Provider (PI) Rahul Kohli Ph.D.
Perelman School of Medicine
University of Pennsylvania, Philadelphia, PA
Activation-Induced Deaminase (AID) is a cytosine deaminase which converts cytosine into uracil within stretches of ssDNA. The presence of uracil in DNA initiates a cascade of mutagenic DNA repair to introduce point mutations and DNA double strand breaks. Specific targeting of AID to the immunoglobulin heavy chain loci (Igh) promotes mutagenesis in the antibody variable region for somatic hypermutation (SHM) or switch regions leading to class switch recombination (CSR). However, AID also plays a role in accumulating unnecessary mutations across the genome. Mis-targeting of AID results in the initiation of tumor development and leads to greater drug resistance among cancer cells when continually expressed. To identify an AID inhibitor, a small molecule library will be screened in collaboration with NCATS core facility at NIH. To confirm biological function, inhibitors will be examined in an in vitro murine B-cell activation assay and subsequent secondary validation screens. Top molecules will be further screened to identify inhibitory efficacy against a wild type primary splenocytes assay. Using these approaches, we hope to identify a small molecule with great efficacy and low toxicity for use as a molecular probe to further characterize AID's intricacies, or even as a therapeutic.
A FRET based analysis of cytosine deamination, was developed to identify potential inhibitors of AID catalytic activity. This screen has two signal output, Read 1 evaluates the AID inhibition response. The second readout (Read 2) evaluates UDG response and is uses as a counterscreen to exclude false positive inhibitors. Inhibition in AID and inactivity in the UDG signal is the desired outcome for this assay.
SEQUENCE No. (e.g., 1, 2, 3, etc.); […] (e.g., Cells, Incubation, Reagent, etc.); VALUE; DESCRIPTION
1a; Reagent; 3 uL; [4/3x] 1 uM AID/2.67 U/mL UDG
1b; Reagent; 3 uL; 2 U/mL UDG
1c; Reagent; 3 uL; 1 uM AID
2a; Compound; 46 nL; Follow-up plates (0.64 uM - 10 mM)
2b; Control; 46 nL; ATA ([…] - 10 mM)
3; Time; 10 min; incubation at room temperature
5; Time; 4 hr; incubation at room temperature
6; Reagent; 4 uL; [2x] 250 mM NaOH
7; Time; 15 sec; centrifuge at 1000 rpm
8; Time; 30 min; incubation at room temperature
9a; Detection; fluorescence (Read 1: AID); EnVision (PerkinElmer) plate reader, 540 excitation and 590 emission filters
9b; Detection; fluorescence (Read 2: UDG); EnVision (PerkinElmer) plate reader, 560 excitation and 665 emission filters
NOTES (numbers refer to sequence above)
1a; Reagents were dispensed in a medium-binding black solid-bottom Greiner plates (789176F) using a BioRptr liquid dispenser. Dispense 3 uL of [4/3x] 1 uM AID (provided by Kohli lab) and [4/3x] 2 U/mL UDG (NEB M0280L) into columns 1, 2, 5 to 48.
1b; Dispense 3 uL of [4/3x] 2 U/mL UDG into column 3.
1c; Dispense 3 uL of [4/3x] 1 uM AID into column 4.
2a; Compound (7-points [uM]: 0.64; 3.2; 16; 80; 400; 2,000; 10,000; […]) double pin-transferred (Dip Factor = 2) using the Kalypsys (Wako USA) pintool equipped with a 1536 pinhead for a final concentration range of 7.32 nM - 114 uM.
2b; 10 mM Aurintricarboxylic Acid (Sigma A1895) (ATA, 8-point, n = 2, 1:2.5 dilution in column 2) double pin-transferred (Dip Factor = 2) using the Kalypsys (Wako USA) pintool equipped with a 1536 pinhead for a [final] range of 186 nM - 114 uM.
3; Room temperature incubation.
4; Dispense 1 uL of substrate mixture from the Kohli lab [4x] […] DJC20 and [4x] 250 nM DJC23 into columns 1 to 48 .
5; Room temperature incubation.
6; Dispense 4 uL of substrate mixture [2x] 250 mM NaOH into columns 1 to 48.
7; Centrifugation step to remove bubbles.
8; Room temperature incubation
9a; Fluorescence signal (column label AID) was read using the EnVision plate reader. […]
For `CCN1CCN(c2cc(C)c3cc(NC(=O)/C=C/c4cccc(Cl)c4)ccc3n2)CC1`, the “activity change, negative = inhibition” value was 2.14%.
In the case of `CCOc1ccc(Nc2sc(C(=O)c3ccc(F)cc3)c(N)c2S(=O)(=O)c2ccc(C)cc2)cc1`, the “activity change, negative = inhibition” value is reported as -3.57%.
With `CCc1ccccc1N(C)C(=O)c1sc2nc3n(c(=O)c2c1C)CCCCC3` the “activity change, negative = inhibition” value was 1.65%.
With `COc1ccc(CNC(=O)c2cnn3c(C)c(Cc4c(F)cccc4Cl)c(C)nc23)cc1` the “activity change, negative = inhibition” value was -1.61%.
With `COc1ccc(C(=O)c2cn(Cc3ccccc3F)c3ccc(F)cc3c2=O)cc1` the “activity change, negative = inhibition” value was -4.88%.
In the case of `CCCCCCSc1nc(N)c2c3c(sc2n1)CCCC3C` (stereo not given), the “activity change, negative = inhibition” value is reported as -13.7%.
For `Cc1nc2c(C(=O)NCCc3ccc(Cl)cc3)cnn2c(C)c1Cc1ccc(F)cc1`, the “activity change, negative = inhibition” value was -12.3%.
With `Cc1cccc(N2C(=O)N(CC(=O)C(C)(C)C)c3ccccc3S2(=O)=O)c1C` the “activity change, negative = inhibition” value was 2.18%.
For `COc1ccccc1OCCn1c(C(C)Oc2ccccc2)nc2ccccc21` (stereo not given), the “activity change, negative = inhibition” value was -7.15%.
With `CCOc1ccccc1NC(=O)CN1C(=O)CC(c2ccc(OC)c(OC)c2)Sc2ccccc21` (stereo not given) the “activity change, negative = inhibition” value was -2.93%.
In the case of `CCC(C(=O)N1CCN(c2cc(C)ccc2C)CC1)n1nc(C)n2c(cc3occc32)c1=O` (stereo not given), the “activity change, negative = inhibition” value is reported as -15%.
In the case of `COc1ccc(-n2c(Cc3ccccc3)nnc2SCc2nc(-c3ccccc3C)no2)cc1`, the “activity change, negative = inhibition” value is reported as -23.7%.
For `COc1ccc(N2C(=O)CSC23C(=O)N(Cc2cccc(C(F)(F)F)c2)c2ccccc23)cc1` (stereo not given), the “activity change, negative = inhibition” value was -6.88%.
With `Cc1nc2cc(-c3ccccc3)nn2c(C)c1CCC(=O)N1CCN(c2ccc(F)cc2)CC1` the “activity change, negative = inhibition” value was -8.14%.
For `COc1ccc(C)cc1N(C)C(=O)c1sc2nc3n(c(=O)c2c1C)CCCCC3`, the “activity change, negative = inhibition” value was 1.37%.
For `Cc1oc(-c2ccccc2Cl)nc1CS(=O)CC(=O)N1CCN(c2cccc(C(F)(F)F)c2)CC1` (stereo not given), the “activity change, negative = inhibition” value was 1.61%.
For `Cc1ccc2onc(CC(=O)N3CCN(c4cc(Cl)ccc4C)CC3)c2c1`, the “activity change, negative = inhibition” value was -3.38%.
With `CCn1cc(C(=O)NCCc2ccc(OC)c(OC)c2)c(=O)c2cc(S(=O)(=O)N(C)C3CCCCC3)ccc21` the “activity change, negative = inhibition” value was -16%.
In the case of `CC(C)c1ccc(NC(=O)c2ccc3c(O)c(S(=O)(=O)c4ccccc4)c(=O)[nH]c3c2)cc1`, the “activity change, negative = inhibition” value is reported as 1.07%.
With `CCn1cc(S(=O)(=O)c2ccc(C)cc2C)c(=O)c2cc(F)c(N3CCCC3)cc21` the “activity change, negative = inhibition” value was 0.779%.
For `Cc1cccc(CNC(=O)c2oc3c(c2C)-c2nn(Cc4ccccc4Cl)cc2CC3)c1`, the “activity change, negative = inhibition” value was 6.73%.
With `COc1ccc(N2CCN(C(=O)c3cc4c(-c5ccccc5F)nn(C)c4s3)CC2)cc1` the “activity change, negative = inhibition” value was -2.54%.
In the case of `CCc1cccc(-n2c(C)nc3c(cnn3-c3ccc(Cl)cc3)c2=O)c1`, the “activity change, negative = inhibition” value is reported as 2.34%.
For `CCOc1ccc(-c2nc(CSCC(=O)N3CCN(c4cccc(C(F)(F)F)c4)CC3)c(C)o2)cc1`, the “activity change, negative = inhibition” value was -17.8%.
For `Cc1ccc(-n2ncc(C(=O)NCCc3ccccc3)c2C2CCN(C(=O)OC(C)(C)C)CC2)c(C)c1`, the “activity change, negative = inhibition” value was -6.03%.
With `CCn1cc(C(=O)NCCc2ccc(OC)c(OC)c2)c(=O)c2cc(S(=O)(=O)N3CCC(C)CC3)ccc21` the “activity change, negative = inhibition” value was -8.81%.
With `COc1cc2nc(NC(=O)c3ccc(S(=O)(=O)N4CCc5ccccc54)cc3)sc2cc1OC` the “activity change, negative = inhibition” value was 3.33%.
In the case of `Cc1ccc2oc(C(=O)NCC(c3ccc(Cl)cc3)N3CCOCC3)c(C)c2c1` (stereo not given), the “activity change, negative = inhibition” value is reported as -1.52%.
With `N=c1n(CCN2CCCCC2)c2ccccc2n1CC(O)COc1ccc(Cl)cc1Cl` (stereo not given) the “activity change, negative = inhibition” value was -4.14%.
For `CCCCN(CC)CCNC(=O)c1cc2c(=O)oc3ccc(C)cc3c2s1`, the “activity change, negative = inhibition” value was 3.87%.
For `O=C(Nc1ccc(F)cc1F)c1ccc2c(O)c(S(=O)(=O)c3ccc(Cl)cc3)c(=O)[nH]c2c1`, the “activity change, negative = inhibition” value was 6.68%.
With `CCC(C(=O)Nc1cc(Cl)ccc1OC)n1nc(-c2ccccc2)ccc1=O` (stereo not given) the “activity change, negative = inhibition” value was 0.722%.
For `CCCNC(=O)c1cnn2c(C)c(Cc3c(C)cc(C)cc3C)c(C)nc12`, the “activity change, negative = inhibition” value was -0.105%.
In the case of `CCc1ccc(NC(=O)CSc2nccn2-c2cccc(C)c2C)cc1`, the “activity change, negative = inhibition” value is reported as -12.7%.
With `Cc1c(Cl)cccc1-n1ncc(C(=O)NCc2cccs2)c1C1CCN(C(=O)OC(C)(C)C)CC1` the “activity change, negative = inhibition” value was -10.8%.
With `Cc1nc2ccccc2n1CCc1nc2c3ccccc3nc(SCC(=O)Nc3ccc(C(C)C)cc3)n2n1` the “activity change, negative = inhibition” value was -1.98%.
With `COc1ccc(NC(=O)c2c(NC(=O)c3ccc(Br)cc3)sc3c2CCCC3)cc1` the “activity change, negative = inhibition” value was -4.81%.
In the case of `Cc1ccccc1Cc1c(C)nc2nc(SCC(=O)NCCc3ccc(Cl)cc3)nn2c1C`, the “activity change, negative = inhibition” value is reported as -12.4%.
With `COCCCNC(=O)c1oc2c(c1C)-c1nn(Cc3cccc(Cl)c3)cc1CC2` the “activity change, negative = inhibition” value was -14.6%.
In the case of `Cc1cccc(-n2c3nc(=O)[nH]c(=O)c-3cc3ccc(Cl)cc32)c1C`, the “activity change, negative = inhibition” value is reported as -6.3%.
In the case of `Cc1cc(N)c(-n2cc3c(c2-c2ccc(Br)cc2)c(=O)n(C)c(=O)n3C)cc1C`, the “activity change, negative = inhibition” value is reported as -5.86%.
In the case of `Cc1cccc(Cn2nnc3c(=O)[nH]c(C4CCCN(C(=O)c5ccc(C(C)(C)C)cc5)C4)nc32)c1` (stereo not given), the “activity change, negative = inhibition” value is reported as -5.24%.
For `COc1ccc(CCN2CCC(CNC(=O)c3cnn(-c4cccc(Cl)c4)c3C3CCN(C(=O)OC(C)(C)C)CC3)CC2)cc1`, the “activity change, negative = inhibition” value was -5.53%.
For `COc1cc(NC(=O)CCc2c(C)nc3c4c(C)cc(C)nc4nn3c2C)cc(OC)c1`, the “activity change, negative = inhibition” value was 3.35%.
For `CCOC(=O)c1ccc(-c2ccc(/C=C(\C#N)c3nc4ccc(C)cc4[nH]3)o2)cc1`, the “activity change, negative = inhibition” value was -7.54%.
